Data on seven sequences can be found in the supplement of paper PMC6555819.

What all share (test): PBM binding z-score (relative to random genomic background probes); higher = stronger binding; sequences stand for … in GC…GCGATTGACAGCGTAGAATGAAGG
For test [1], the system named is FXR:RXRa (NR concentration 270 nM, RXRa partner concentration 90 nM). In a few lines: (§1)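 For binding z-scores, the reference was random background probes on custom Agilent 4×180K protein-binding microarrays. These arrays were incubated 1 h with ligand-free nuclear receptor dimers in PBS pH 7.4, 2% milk, 0.02% Triton X-100, 1 mM DTT, 0.2 mg/mL BSA and 0.4 mg/ml salmon testes DNA. Fluorescence was scanned after antibody detection of each partner (one per run) and regression-normalized.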

Test [2] relates to LXRa:RXRa (NR concentration 270 nM, RXRa partner concentration 90 nM). In a few lines: as §1
Test [3] concerns LXRa homodimer (NR concentration 270 nM). The gist of the method: as §1
Test [4] has as its system LXRb:RXRa (NR concentration 270 nM, RXRa partner concentration 90 nM). The gist of the method: as §1
Test [5] concerns LXRb homodimer (NR concentration 270 nM). The gist of the method: as §1
The subject of test [6] is PPARa:RXRa (NR concentration 270 nM, RXRa partner concentration 90 nM). The gist of the method: as §1
Test [7] concerns PPARg:RXRa (NR concentration 180 nM, RXRa partner concentration 90 nM). The gist of the method: as §1
In test [8] the test system is PPARg:RXRa 270nM:90nM, anti-RXR (NR concentration 270 nM, RXRa partner concentration 90 nM). The gist of the method:
as §1

In test [9] the test system is PPARg:RXRa 30nM:10nM, anti-RXR (NR concentration 30 nM, RXRa partner concentration 10 nM). The gist of the method:
as §1

Test [10] concerns PPARg:RXRa 90nM:30nM, anti-RXR (NR concentration 90 nM, RXRa partner concentration 30 nM). In a few lines:
as §1

Test [11] has as its system PPARg:RXRa DBDmut IVT, anti-RXR (DBD mutation: RXRa K156A/R161A, NR concentration 270 nM, RXRa partner concentration 90 nM). In a few lines:
as §1

Test [12] deals with PPARg:RXRa IVT, anti-PPARg (NR concentration 270 nM, RXRa partner concentration 90 nM). In a few lines: as §1
The test system of test [13] is PPARg DBDmut:RXRa IVT, anti-PPARg (DBD mutation: PPARg1 K132A/R137A, NR concentration 270 nM, RXRa partner concentration 90 nM). In a few lines:
as §1

Test [14] has as its system PPARg DBDmut IVT, anti-PPARg (DBD mutation: PPARg1 K132A/R137A, NR concentration 270 nM). The gist of the method: as §1
Test [15] relates to PPARg homodimer (NR concentration 180 nM). The gist of the method: as §1
In test [16] the test system is PXR:RXRa (NR concentration 270 nM, RXRa partner concentration 90 nM). The gist of the method:
as §1

The test system of test [17] is PXR homodimer (NR concentration 270 nM). The gist of the method:
as §1

For test [18], the system named is RARa:RXR (NR concentration 270 nM, RXRa partner concentration 90 nM). In a few lines: as §1
In test [19] the test system is RARa homodimer (NR concentration 270 nM). The gist of the method:
as §1

Test [20] relates to RARb:RXRa (NR concentration 270 nM, RXRa partner concentration 90 nM). The gist of the method:
as §1

Regarding CCTAGTTGCTCAAGGTCACACACGCTATAGGTAC, the PBM binding z-score in test [1] came out at 4.3; in test [2] it was 4.59; in test [3], 4.23; in test [4], 3.72; in [5], 1.6; in test [6] it was 3.98. Moreover, the PBM binding z-score in test [7] amounted to 2.13; in test [8], 2.77; in [9] it was 0.986; in test [10] it was 1.95; in [11], 1.51; in test [12], 2.33. The PBM binding z-score in test [13] stood at 0.625; in [14], 0.725; in test [15], 3.56; in [16], 4.21; in test [17] it was 2.68; in test [18] it was 4.4. For the same sequence, the PBM binding z-score is 2.45 in [19] and 3.97 in test [20].
Take TCTTGTAGATCAAGCAGGTTAAAAAAGCCTGAGT: the PBM binding z-score is 0.399 in test [1]; 0.66 in test [2]; 0.0137 in test [3]; 0.802 in test [4]; -0.381 in [5]; 1.05 in test [6]. Moreover, the PBM binding z-score was -0.353 in [7]; 1.21 in test [8]; 2.5 in test [9]; 1.89 in test [10]; 1.71 in test [11]; 0.721 in test [12]. The PBM binding z-score in [13] stood at 0.175; in test [14] it was 0.427; in test [15], 0.249; in test [16], 0.876; in test [17] it was 0.157; in [18], 0.523. The PBM binding z-score came to 0.0055 in [19] and 0.189 in test [20].
As to CAACCAAGGTGAACAAGGTCGTTGATTACTATTC, the PBM binding z-score in test [1] is 1.58; in test [2] it was 1.48; in [3] it was 0.275; in [4], 2.09; in test [5] it was -0.212; in [6], 2.67. Further, the PBM binding z-score turned out to be 1.33 in [7]; 1.41 in test [8]; 0.118 in [9]; 0.789 in [10]; 2.56 in test [11]; 3.05 in test [12]. Also, the PBM binding z-score in test [13] amounted to 0.422; in test [14], 0.588; in test [15] it was 0.973; in test [16] it was 2.8; in test [17] it was 1.68; in test [18] it was 2.42. Moreover, the PBM binding z-score in test [19] came out at 0.281; in test [20] it was 2.29.
For the sequence CCTAGTTGGTCAGGAGGTCAAACACCGGATATGA, the PBM binding z-score worked out at 4.57 in [1]; 4.4 in [2]; 3.59 in test [3]; 4.03 in [4]; 1.06 in [5]; 4.55 in test [6]. Further, the PBM binding z-score in test [7] is 3.32; in test [8], 3.96; in test [9], 1.67; in [10], 3.26; in test [11] it was 1.54; in test [12], 3.02. For the same sequence, the PBM binding z-score came to 0.223 in test [13]; 0.259 in test [14]; 3.46 in [15]; 4.59 in [16]; 2.21 in test [17]; 5.06 in test [18]. For the same sequence, the PBM binding z-score in test [19] came out at 2.09; in test [20] it was 3.76.
As to AACACAGGGTCACTAGGCCAGAGTAGGTACGAAT, the PBM binding z-score in test [1] came out at 6.27; in test [2], 4.48; in [3], 0.354; in test [4] it was 3.63; in test [5], 0.661; in [6], 5.75. Besides, the PBM binding z-score in test [7] is 7.72; in test [8], 6.51; in test [9], 2.84; in test [10] it was 5.42; in [11], 3.35; in test [12], 5.16. The PBM binding z-score in [13] stood at 3.43; in test [14], 0.694; in test [15] it was 5.13; in test [16] it was 3.16; in [17], 0.347; in [18] it was 4.14. The PBM binding z-score in [19] was 0.685; in [20], 4.19.
Turning to CCGACTGGGGCATAAGGTTACGATAAGCCAGCCC, the PBM binding z-score in test [1] was 0.452; in test [2], 0.99; in [3], -0.328; in test [4], 0.815; in test [5], -1.42; in [6] it was 2.41. Besides, the PBM binding z-score amounted to 2.58 in test [7]; 3.55 in test [8]; 1.47 in test [9]; 3.22 in test [10]; 2.87 in [11]; 3.37 in test [12]. Besides, the PBM binding z-score in [13] was -0.323; in test [14], -1.04; in test [15], 1.02; in test [16] it was 0.614; in test [17] it was -0.423; in test [18], 1.66. Also, the PBM binding z-score in test [19] was -0.594; in test [20] it was 1.77.
As for TAGCCTAGGTCATTGGGCCAGTACAGTACGCATC, the PBM binding z-score in [1] was 4.4; in [2] it was 3.61; in [3] it was 1.04; in test [4], 2.35; in [5] it was 0.354; in test [6], 3.83. The PBM binding z-score in [7] worked out at 3.38; in test [8], 3.78; in test [9] it was 0.72; in [10] it was 2.63; in test [11], 2.86; in test [12] it was 3.89. In addition, the PBM binding z-score in test [13] was -0.0279; in test [14] it was 0.0815; in test [15], 1.12; in [16] it was 1.71; in test [17], -0.112; in [18], 2.12. The PBM binding z-score in [19] is -0.528; in test [20], 3.67.
